# Compound activity deposited in PubChem BioAssay by National Center for Advancing Translational Sciences (NCATS).
# The list is not random: actives were taken first. Their share in the collection is about 19%.
# TDP1 cell noCPT = qHTS for Inhibitors of human tyrosyl-DNA phosphodiesterase 1 (TDP1): qHTS in cells in absence of CPT | DT40 Tdp1-/- hTDP1 cells, no CPT, ATP luminescence, 48 h | Potency, µM (series often up to 46.2 µM), for inactives: at the top dose activity change, negative = growth inhibition, most hits filed as inhibitors | 420,000 compounds, 15% hits | AID 686978, 2013; note: nearly all actives have a fitted effect of over 55% in size
#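 Compound effects on proliferation are scored in DT40 Tdp1-/-;hTDP1 cells in the absence of CPT. ATP levels (CellTiter-Glo luminescence) are recorded after a ≥48 hr, 37 °C incubation.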
# HT1080-NT tox = qHTS for induction of synthetic lethality in tumor cells producing 2HG: qHTS for the HT-1080-NT fibrosarcoma cell line | 360,000 compounds, 1.6% hits | HT-1080-NT fibrosarcoma viability, CellTiter-Glo ATP luminescence, 48 h | AID 686970, 2013 | Potency, µM (top dose mostly 46.1 µM), inactives show top-dose activity, negative = less viability, actives largely listed as cytotoxic;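 note: NT is the 2HG producing partner of a matched IDH1 knockdown line; 0% = DMSO-treated cells and -100% = media-only wells without cells; nearly all actives have a fitted effect of over 55% in size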
#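 Viability by CellTiter-Glo luminescence after 48 h compound exposure at 37C of HT-1080-NT cells (750/well, RPMI, 5% FBS). % activity scaled between DMSO wells and medium-only wells, then curve-fitted and categorized by curve class.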
# HT1080 IDH1KD tx = qHTS for induction of synthetic lethality in tumor cells producing 2HG: qHTS for the HT-1080-IDH1KD cell line; HT-1080 IDH1 knockdown viability, ATP luminescence, 48 h; Potency, µM (top dose mostly 46.1 µM), for inactives: top-dose activity, negative = toxicity, usual class: cytotoxic; 360,000 compounds, 2% hits; AID 686971, 2013;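 note: 0% = DMSO wells and -100% = cell-free medium wells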
#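 Luminescent ATP read-out (CellTiter-Glo, 10 min at room temperature) after 48 h compound exposure at 37 °C gave viability of IDH1-knockdown HT-1080 cells. Activity was normalised to DMSO and cell-free wells, then fitted as concentration-response curves.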
# DT40 TDP1 CPT = qHTS for Inhibitors of human tyrosyl-DNA phosphodiesterase 1 (TDP1): qHTS in cells in presence of CPT | chicken DT40 Tdp1-/-;hTDP1 cells + 20 nM CPT, ATP luminescence, 48 h | Potency, µM (highest dose often 46.2 µM), for the others: at the highest dose activity change, negative = growth inhibition, most hits filed as inhibitors | 420,000 compounds, 12% hits | AID 686979, 2013; note: nearly all actives have a fitted effect of over 55% in size
#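 Chicken DT40 Tdp1-/- cells complemented with human TDP1, 400 cells/well, exposed to compounds plus 20 nM camptothecin for at least 48 h at 37 C; viability read as ATP content by CellTiter-Glo luminescence.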
# KB-3-1 tox = qHTS assay for MDR1-selective chemotherapeutics: Primary screen using the parental adenocarcinoma cell KB-3-1; KB-3-1 viability, CellTiter-Glo ATP luminescence, 72 h; Potency, µM (series often up to 46.1 µM), usual class: cytotoxic; 400,000 compounds, 1.4% hits; AID 1347075, 2019; note: nearly all actives have a fitted effect of over 60% in size
#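 Screening of KB-3-1 cells (DMEM, 10% FBS, phenol-red free) ran from lowest to highest compound concentration; after 72 h at 37 °C viability was read luminescently and curves fitted.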
# KB-V1 cytotox = qHTS assay for MDR1-selective chemotherapeutics: Primary screen using the drug-selected MDR subline cells KB-V1 | 400,000 compounds, 3.4% hits | Potency, µM (top dose mostly 46.1 µM), actives largely listed as cytotoxic | KB-V1 MDR cells viability, CellTiter-Glo, 72 h; note: nearly all actives have a fitted effect of over 60% in size
#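 Cells of the MDR subline KB-V1 are plated, dosed with compound at multiple concentrations, and incubated 72 h at 37 degrees C; CellTiter-Glo is then added and luminescence read after 10 min.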
# Starred values were filed as active, the others as inactive; i = inactive; u = inconclusive; x = no result shown. Calls come from the whole dose curve; as a rule, active = well fitted curve in the direction sought with a large enough effect; inconclusive = small, poorly fitted or top-dose-only effect, or another doubt; inactive = no such curve, though single readings can be large; an effect the other way counts as inactive or inconclusive. Unless noted, % is set by controls: 0 for no effect and ±100 for the full control effect; potency is the fitted concentration of half-maximal effect.
SMILES,TDP1 cell noCPT,HT1080-NT tox,HT1080 IDH1KD tx,DT40 TDP1 CPT,KB-3-1 tox,KB-V1 cytotox
Brc1cc2c(cc1/C=N/Nc1nc(N3CCCC3)nc(N3CCOCC3)n1)OCO2,16µM*,13%,18%,26µM*,i,u
NC(=O)COc1ccc(Nc2nnc(-c3ccc(O)cc3)c3ccccc23)cc1,3%,5%,-2%,20%,i,i
CN1CCC(N(C)C(=O)CCc2nc3ccccc3c(=O)[nH]2)CC1,-2%,2%,4%,u,i,i
COc1ccc2[nH]cc(C(=O)CN3CC(C)CC(C)C3)c2c1 (configuration not stated),-22%,-12%,-9%,16%,i,i
CCCN1CNc2c(c(=O)[nH]c(=S)n2CCC(C)C)C1,u,0%,9%,-22%,x,x
COc1ccc(N=c2cc(-c3ccc(OC)cc3)oc3ccccc23)cc1,23µM*,-16%,u,u,i,u
O=C(Nc1cccc(F)c1)c1ccc(Cn2cc([N+](=O)[O-])cn2)o1,-28%,-19%,-2%,-16%,i,13µM*
O=C(CC1CS(=O)(=O)CC1CC(=O)Oc1ccccc1F)Oc1ccccc1F (configuration not stated),-13%,17%,15%,-20%,i,i
COc1ccc(S(=O)(=O)N2CCOCC2)cc1NC(=O)CSc1cccc[n+]1[O-],14%,10%,1%,-18%,i,i
CCN(Cc1ccccc1)S(=O)(=O)c1nc2nc(C)c(C)c(C)n2n1,-10%,0%,1%,-6%,i,18µM*
N=C1C(c2ccccc2)=C(O)CN1c1ccc2c(c1)OCO2,0%,4%,20%,-21%,i,i
C(=N\Nc1ccc2nncn2n1)/c1ccccn1,23µM*,u,u,12µM*,i,u
CC1(C)CN=c2s/c(=C\c3ccc(Cl)cc3)c(=O)n2C1,18µM*,u,u,12µM*,i,u
Cc1cc(Cl)ccc1NS(=O)(=O)c1c(C(=O)N2CCC(C)CC2)c(C)n(C)c1C,16µM*,x,x,u,x,x
CC(Oc1cccc2ccccc12)C(=O)N/N=C/c1cccnc1 (configuration not stated),4%,-2%,-7%,-11%,i,i
CSc1nc(SCC(=O)O)c2sc3nc(-c4ccccc4)c4c(c3c2n1)CCC4,u,-26%,-2%,-3%,i,u
O=C(Nc1ccccc1Cl)Nc1ccnn1C1CCN(C(=O)CCN2CCCO2)CC1,3%,-4%,1%,-1%,i,i
C=CCOC(=O)C1=C(C)OC(N)=C(C#N)C1c1ccc2c(c1)OCO2 (configuration not stated),16µM*,2%,6%,26µM*,i,i
COc1ccc(CNc2oc(COc3cccc(C)c3)nc2C#N)cc1,u,x,x,4.1µM*,i,u
CCN(CC)S(=O)(=O)c1ccc(C(=O)Nc2nc3ccc(Cl)cc3s2)cc1,u,x,x,u,i,i
CC(C)(C)S(=O)N1Cc2cc(C(=O)N3CCc4ccccc4C3)nc(-c3cccc(-c4cccnc4)c3)c2[C@@H]1CCO (some centres not stated),21µM*,1%,2%,u,i,i
O=C(Oc1ccccc1)c1cccc2cccc(C(=O)Oc3ccccc3)c12,21µM*,-15%,-1%,u,i,u
Cc1cc(C(=O)CCC(=O)N(C)CC(=O)Nc2c(Cl)cccc2Cl)c(C)s1,12µM*,4%,2%,-24%,i,u
CC(C)CC1NC(=O)c2cc3ccccc3cc2-n2c1nc1cc(Cl)ccc1c2=O (configuration not stated),18µM*,10%,14%,u,u,i
O=C1[C@H](c2ccccc2)[C@@H](c2ccccc2)N1c1ccncc1,u,-16%,-21%,15µM*,i,i
SMILES,TDP1 cell noCPT,HT1080-NT tox,HT1080 IDH1KD tx,DT40 TDP1 CPT,KB-3-1 tox,KB-V1 cytotox
Cc1ccc(Cl)cc1-c1cc(C(=O)NCC2CCCCC2)[nH]n1,18µM*,u,u,u,i,i
COc1ccc(NC(=O)c2cccs2)cc1C(=O)N1CCN(c2ccccc2)CC1,u,-4%,-30%,u,x,x
Cc1ccc2oc(=O)n(CCNC(=O)Nc3ccc(C)c(F)c3)c2c1,23µM*,x,x,u,x,x
Cc1ccc(NC(=O)Cn2cccc2)cc1,3%,15%,21%,-9%,i,i
CC(C)NC(=O)C1CCC(Cn2c(=O)c3sccc3n(CC(=O)NCc3ccccc3)c2=O)CC1 (configuration not stated),10%,x,x,1%,i,u
O=C(Nc1ccc(F)c(Cl)c1)Nc1nnc([C@@H]2O[C@H](CO)[C@@H](O)[C@H]2O)s1,-21%,-24%,-1%,u,i,i
CC(=O)c1ccccc1OCCOCCOCCOc1ccccc1C(C)=O,u,-4%,0%,18µM*,i,u
CSc1nnc(CCNC(=O)OC(C)(C)C)o1,1%,-2%,3%,-2%,i,i
COc1ccc(/C(C)=N/Nc2nc3ccccc3n3cnnc23)cc1OC,21µM*,3%,-7%,u,i,i
CSCCC(NC(=O)c1cccc([N+](=O)[O-])c1)C(=O)O (configuration not stated),-13%,9%,22%,-4%,i,i
CCOc1ccc(-n2c(SCC(=O)Nc3cc(C)on3)nc3c([nH]c4ccccc43)c2=O)cc1,-30%,-30%,-27%,u,i,i
O=C(Nc1ccc(C(=O)N2CCCCC2)cc1)c1nsc2ccccc12,21µM*,x,x,21µM*,u,i
O=C(Nc1nc(-c2ccc(F)cc2)cs1)C1CCN(C(=O)c2ccc(F)cc2)CC1,5.8µM*,u,-28%,6.5µM*,u,u
COc1ccc(OCCC(=O)OCC(=O)NCc2ccco2)cc1,u,9%,12%,21µM*,i,i
COc1ccc(N2CCN(S(=O)(=O)c3ccc(F)c(C(=O)Nc4ccccc4Cl)c3)CC2)cc1,8.2µM*,x,x,7.3µM*,i,i
